In PubChem BioAssay (NCI) one finds growth data, which are given here for ten molecules.

The panel holds about 83,000 compounds, 20% with a hit somewhere; the sample as a whole holds those more often.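 48-hour exposure, single concentration, 96-well plates; percent growth endpoint where 0 means no net growth. Active: below 10.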 A number with no mark means an inactive call. Active and inactive are the calls of the source.

Some test systems named below: RPMI-8226 leukemia; OVCAR-8 ovarian; OVCAR-5 ovarian; OVCAR-4 ovarian; SK-OV-3 ovarian; IGROV1 ovarian; OVCAR-3 ovarian; HS 578T breast; NCI/ADR-RES ovarian; T-47D breast; BT-549 breast; MDA-MB-435 melanoma; SW-620 colon; HCT-116 colon; HCC-2998 colon; KM12 colon; MCF7 breast.
Assay in all cases: NCI-60 one-dose screen, 48 h (100 = growth as untreated, 0 = no growth, -100 = all killed)
What all share (settings): 10 µM unless noted

With `COc1cc(C2CC(c3ccc(Cl)cc3)=NN2C(C)=O)ccc1Oc1nc2c(c(=O)n(C)c(=O)n2C)n1C` (stereo unspecified), the growth in the assay on RPMI-8226 leukemia is 72.1%; in the assay with OVCAR-8 ovarian, 92.2%; in the assay on OVCAR-5 ovarian, 108%; with OVCAR-4 ovarian, 67.9%; in the assay on SK-OV-3 ovarian, 112%; with IGROV1 ovarian, 82.3%. The growth in the assay with OVCAR-3 ovarian is 102%; with HS 578T breast, 80.5%; in the assay on NCI/ADR-RES ovarian it was 61.6%; in the assay on T-47D breast, 76.8%; with BT-549 breast, 83.2%; in the assay on MDA-MB-435 melanoma, 64.1%. In addition, the growth was 98.1% with SW-620 colon, 85.5% in the assay on HCT-116 colon, 87.3% in the assay with HCC-2998 colon and 78.2% in the assay on KM12 colon.

As for `FC(F)(F)c1nn[nH]n1`, the growth with RPMI-8226 leukemia was 89.5%; with OVCAR-8 ovarian, 105%; with OVCAR-5 ovarian, 108%; with OVCAR-4 ovarian, 111%; in the assay with SK-OV-3 ovarian, 107%; in the assay with IGROV1 ovarian, 118%. Besides, the growth with OVCAR-3 ovarian is 104%; with HS 578T breast, 111%; in the assay with T-47D breast it was 101%; in the assay with BT-549 breast, 109%; in the assay with MDA-MB-435 melanoma, 101%; in the assay with SW-620 colon, 112%. Further, the growth in the assay on MCF7 breast was 97.3%; with HCT-116 colon it was 108%; in the assay with HCC-2998 colon, 98.1%; with KM12 colon it was 99.6%.

With `O=C(/C=C/c1ccco1)c1ccccc1O`, the growth with RPMI-8226 leukemia was 92.4%; in the assay with OVCAR-8 ovarian, 104%; in the assay on OVCAR-5 ovarian it was 101%; in the assay on OVCAR-4 ovarian it was 106%; in the assay with SK-OV-3 ovarian, 115%; with IGROV1 ovarian, 104%. Further, the growth was 97% with OVCAR-3 ovarian; 120% in the assay on HS 578T breast; 97.7% in the assay with NCI/ADR-RES ovarian; 77.7% in the assay on T-47D breast; 95.6% in the assay on BT-549 breast; 113% in the assay with MDA-MB-435 melanoma. In addition, the growth was 99.7% in the assay with SW-620 colon, 96.8% in the assay on HCT-116 colon, 84.4% in the assay on HCC-2998 colon and 99.8% in the assay on KM12 colon.

Consider `c1ccc2c(N=NSc3ncnc4nc[nH]c34)c3ccccc3nc2c1`, for which the growth in the assay on RPMI-8226 leukemia was -1.28% (active); with OVCAR-8 ovarian it was -25.7% (active); in the assay with OVCAR-5 ovarian, -9.11% (active); with OVCAR-4 ovarian it was -8.92% (active); in the assay on SK-OV-3 ovarian it was -14.2% (active); in the assay with IGROV1 ovarian, 6.28% (active). Further, the growth is 5.13% (active) with OVCAR-3 ovarian; 53.6% in the assay on HS 578T breast; -33.4% (active) in the assay on NCI/ADR-RES ovarian; -23.7% (active) in the assay with T-47D breast; 27.9% with BT-549 breast; 5.09% (active) in the assay with MDA-MB-435 melanoma. For the same molecule, the growth is -27.6% (active) in the assay with SW-620 colon; -27.7% (active) in the assay on MCF7 breast; -33.7% (active) in the assay on HCT-116 colon; 6.89% (active) in the assay on HCC-2998 colon; 9.38% (active) in the assay on KM12 colon.

Regarding `O=C1C=CN2C(=O)CC=CC2[C@@H]1O` (stereo partly specified), the growth in the assay on RPMI-8226 leukemia was 96.4%; in the assay with OVCAR-8 ovarian, 114%; in the assay with OVCAR-5 ovarian, 121%; with OVCAR-4 ovarian, 110%; with SK-OV-3 ovarian, 104%; with IGROV1 ovarian, 118%. The growth in the assay with OVCAR-3 ovarian was 120%; with HS 578T breast, 121%; in the assay on NCI/ADR-RES ovarian, 106%; in the assay with T-47D breast it was 90.4%; with BT-549 breast, 102%; with MDA-MB-435 melanoma, 124%. The growth with SW-620 colon was 111%; in the assay on HCT-116 colon, 96.5%; in the assay on HCC-2998 colon, 114%; with KM12 colon, 105%.

Regarding `COc1ccc(C2NC(=O)c3cc4c(cc3N2)OCO4)cc1` (stereo unspecified), the growth in the assay with RPMI-8226 leukemia is 27.8%; in the assay with OVCAR-8 ovarian it was 22.3%; in the assay with OVCAR-5 ovarian it was 45.3%; with OVCAR-4 ovarian it was 59.5%; with SK-OV-3 ovarian, -7.72% (active); in the assay with IGROV1 ovarian, 42.8%. Further, the growth was -45.9% (active) in the assay with OVCAR-3 ovarian; 16.4% in the assay on HS 578T breast; 3.94% (active) in the assay with NCI/ADR-RES ovarian; 65.5% in the assay with T-47D breast; 59.1% in the assay on BT-549 breast; -41.6% (active) in the assay on MDA-MB-435 melanoma. In addition, the growth was 24.1% with SW-620 colon; 18.2% in the assay on MCF7 breast; 14.1% in the assay with HCT-116 colon; 9.52% (active) in the assay with HCC-2998 colon; 9.55% (active) with KM12 colon.

Regarding `COc1ccc(C(=O)N2N=C(c3ccc(F)cc3)CC2c2cn(-c3ccccc3)nc2-c2ccccc2)cc1` (stereo unspecified), the growth with RPMI-8226 leukemia was 62%; in the assay with OVCAR-8 ovarian, 39.4%; with OVCAR-5 ovarian, 95.6%; in the assay with OVCAR-4 ovarian it was 68.2%; with SK-OV-3 ovarian, 62%; in the assay on IGROV1 ovarian, 85%. Moreover, the growth in the assay with OVCAR-3 ovarian was 45.8%; with HS 578T breast it was 83.7%; in the assay on NCI/ADR-RES ovarian it was 34.9%; in the assay with T-47D breast, 50.6%; with BT-549 breast, 77.3%; in the assay with MDA-MB-435 melanoma, 62.5%. The growth with SW-620 colon was 47.3%; with MCF7 breast it was 33.7%; in the assay on HCT-116 colon it was 7.49% (active); in the assay with HCC-2998 colon, 85.7%; with KM12 colon it was 50.6%.

`Cc1ccc([C@H]2c3[nH]c4ccccc4c3C[C@H]3C(=O)N(CCCCCCC(=O)NO)CC(=O)N23)cc1`: the growth with RPMI-8226 leukemia was 3.03% (active); with OVCAR-8 ovarian, 39.5%; in the assay on OVCAR-5 ovarian it was 44.7%; with OVCAR-4 ovarian it was 59.2%; in the assay on SK-OV-3 ovarian, 63.3%; in the assay with IGROV1 ovarian, 57.3%. The growth in the assay with OVCAR-3 ovarian is 47%; in the assay on NCI/ADR-RES ovarian, 94.5%; in the assay with T-47D breast, 19.5%; in the assay with BT-549 breast, 68%; with MDA-MB-435 melanoma it was 38.3%; in the assay on SW-620 colon, 36.5%. The growth was 35.5% with MCF7 breast, 15.8% in the assay on HCT-116 colon, 55.6% in the assay with HCC-2998 colon and 48.2% with KM12 colon.

As to `COc1cccc(-c2cc(-c3cccs3)c(C#N)c(=O)[nH]2)c1`, the growth is 98.3% with RPMI-8226 leukemia; 100% in the assay with OVCAR-8 ovarian; 113% with OVCAR-5 ovarian; 104% with OVCAR-4 ovarian; 113% with SK-OV-3 ovarian; 108% in the assay on IGROV1 ovarian. In addition, the growth in the assay with OVCAR-3 ovarian is 109%; with HS 578T breast it was 96.4%; with NCI/ADR-RES ovarian, 116%; with BT-549 breast, 113%; in the assay with MDA-MB-435 melanoma, 103%; in the assay on SW-620 colon, 105%. Further, the growth with HCT-116 colon was 101%; in the assay with HCC-2998 colon it was 125%; with KM12 colon, 101%.

As for `COc1ccc(-c2cc(-c3cn(-c4cccc(Cl)c4)nc3-c3ccc(OC)cc3)[nH]c(=S)n2)cc1`, the growth in the assay on RPMI-8226 leukemia was 50.1%; in the assay with OVCAR-8 ovarian, 84%; in the assay with OVCAR-5 ovarian, 97%; with OVCAR-4 ovarian, 75.8%; in the assay with SK-OV-3 ovarian, 90.1%; in the assay with IGROV1 ovarian, 59.4%. For the same molecule, the growth in the assay on OVCAR-3 ovarian was 108%; in the assay on NCI/ADR-RES ovarian it was 99.6%; with BT-549 breast, 103%; with MDA-MB-435 melanoma, 63.5%; with SW-620 colon, 66.6%; in the assay with MCF7 breast it was 86.1%. Besides, the growth is 69.7% with HCT-116 colon, 55.2% in the assay on HCC-2998 colon and 86.7% in the assay on KM12 colon.
